Assay outcomes (PubChem BioAssay)
Giardia killer: Giardia lamblia killing | actives 0.15% (n = 340,000) | activity change, % at 7.66 µM, hits read low | Giardia lamblia trophozoite viability; in the data active = activity change below about -80%; inconclusive = between about -30% and that limit;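 also: parasites exposed to compound for two days anaerobically before the ATP read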
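Trophozoite viability was measured as ATP-dependent luminescence, read 15-30 min after reagent addition. Before that, parasites at 100 cells/well were exposed to compounds for 48 h, anaerobically, at 37 deg C.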
TDP1 inh: inhibitors of human tyrosyl-DNA phosphodiesterase TDP1 | Q9NUW8 | recombinant TDP1, AlphaScreen DNA substrate cleavage | Potency, µM (top dose mostly 130 µM), inactives show at the top dose activity change, negative = inhibition, hits mostly inhibitors | actives 0.28% (n = 350,000) | AID 485290; also: potency is read from the fitted curve at half-maximal effect; nearly all actives have a fitted effect of over 40% in size
Target sequence (Q9NUW8 whole entry, looked up): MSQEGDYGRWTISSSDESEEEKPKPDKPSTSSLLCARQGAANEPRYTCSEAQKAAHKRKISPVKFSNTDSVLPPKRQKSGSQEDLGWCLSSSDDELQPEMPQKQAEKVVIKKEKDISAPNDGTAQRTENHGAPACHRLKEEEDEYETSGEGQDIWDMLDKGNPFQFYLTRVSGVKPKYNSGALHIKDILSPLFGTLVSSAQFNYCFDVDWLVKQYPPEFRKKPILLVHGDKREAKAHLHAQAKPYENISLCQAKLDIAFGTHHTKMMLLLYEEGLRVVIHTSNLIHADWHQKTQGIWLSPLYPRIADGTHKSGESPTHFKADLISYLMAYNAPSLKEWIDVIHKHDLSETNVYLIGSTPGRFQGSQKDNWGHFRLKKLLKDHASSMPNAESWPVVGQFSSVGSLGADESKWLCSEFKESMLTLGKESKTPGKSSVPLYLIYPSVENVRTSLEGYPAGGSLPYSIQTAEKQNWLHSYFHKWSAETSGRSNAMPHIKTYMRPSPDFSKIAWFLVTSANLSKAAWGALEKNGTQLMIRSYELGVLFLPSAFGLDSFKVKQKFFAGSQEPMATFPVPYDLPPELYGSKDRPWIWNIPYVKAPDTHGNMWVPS
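Tdp1 1 nM final; 15 min RT w/ cpd; substrate 15 nM, 5 min; beads 10 ug/ml, 10 min; AlphaScreen read. Neg ctrl: no enzyme.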
TDP1 cell CPT: growth inhibition of DT40 Tdp1-/-;hTDP1 cells with camptothecin (screen for TDP1 inhibitors); actives 12% (n = 420,000); chicken DT40 Tdp1-/-;hTDP1 cells + 20 nM CPT, ATP luminescence, 48 h; Potency, µM (series often up to 46.2 µM), without a hit: at the top dose activity change, negative = growth inhibition, most hits filed as inhibitors; also: potency is read from the fitted curve at half-maximal effect; nearly all actives have a fitted effect of over 55% in size
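Chicken DT40 Tdp1-/- cells stably complemented with human TDP1 were seeded at 400 cells/well in medium containing 20 nM camptothecin, exposed to pin-transferred compounds, and grown at 37 °C for at least 48 hr. Viability was read as ATP luminescence.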
IL1B secr inh: inhibitors of inflammasome signaling (IL-1 beta secretion) | THP-1 LPS/ATP IL-1B secretion, AlphaLISA, 16 h; stronger effect = lower value | activity change, % at 57.5 µM | actives 4.7% (n = 360,000); in the data active = activity change below about -50%; inconclusive = mostly about -30% to -49%
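THP-1 cells pretreated 1 hr with compounds (up to 57.5 uM final), then stimulated with LPS (250 ng/mL final) plus ATP (1.25 mM final); secreted IL-1B measured by AlphaLISA after 16 hr, decreased signal indicating inhibition.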
ELG1 DNA repair: blocks ELG1-dependent DNA repair in HEK293T cells. HEK293T ELG1-luciferase reporter, luminescence, 16 h; DNA damage induced by 5-fluorouridine. Potency, µM (top dose mostly 46.1 µM), without a hit: at the highest dose activity change, negative = inhibition, actives largely listed as inhibitors. actives 2.3% (n = 330,000). AID 504467; also: potency is read from the fitted curve at half-maximal effect; nearly all actives have a fitted effect of over 55% in size
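Luminescence from the luciferase reporter, measured 30 min after ONE-Glo reagent at room temperature, was the read-out. Beforehand, 2,000 cells per well were exposed for 16 hr at 37 °C to 5-fluorouridine together with compound or vehicle.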
DT40 TDP1 no CPT: qHTS for Inhibitors of human tyrosyl-DNA phosphodiesterase 1 (TDP1): qHTS in cells in absence of CPT; DT40 Tdp1-/- hTDP1 cells, no CPT, ATP luminescence, 48 h; Potency, µM (top dose mostly 46.2 µM), for inactives: at the top dose activity change, negative = growth inhibition, hits mostly inhibitors; actives 15% (n = 420,000); also: potency is read from the fitted curve at half-maximal effect; nearly all actives have a fitted effect of over 55% in size
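Chicken DT40 Tdp1-/- cells stably complemented with human TDP1 were seeded at 400 cells/well with DMSO in place of 20 nM camptothecin. After compound pinning, cells grew at least 48 hr at 37 °C; viability read by CellTiter-Glo luminescence.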
An asterisk follows results filed as active; ? = inconclusive; · = no result shown; ! = not confirmed by another sample; [ ] = dose if it differs, or a comment. Rows were chosen to be rich in hits. Some 19% of all compounds tested hit in one or more screens of this group. Unless noted, calls follow the shape of the dose curve; as a rule, active = well fitted curve in the direction sought with a large enough effect; inconclusive = small, poorly fitted or top-dose-only effect, or another doubt; inactive = no such curve, though single readings can be large; an effect the other way counts as inactive or inconclusive. % is scaled to controls: 0 for no effect and ±100 for the full control effect.

SMILES	Giardia killer	TDP1 inh	TDP1 cell CPT	IL1B secr inh	ELG1 DNA repair	DT40 TDP1 no CPT
CCC(CC)NC(=O)COc1ccc(OC)cc1C=O	-23	6%	11%	31	-13%	-22%
Cc1cccc(N=Nc2ccc(O)c3ncccc23)c1	45	5%	7.3µM*	3	?	6.5µM*
CCN(c1ccccc1)S(=O)(=O)c1cc(C(=O)OCC(=O)c2c(N)n(C)c(=O)n(C)c2=O)ccc1C	4	·	9.2µM*	0	·	23µM*
Cc1cccc(NC(=S)N(C)Cc2cn(C)c3ccccc23)c1	6	3%	26µM*	-24	?	16µM*
CC(C)OP(=O)(CCP(=O)(OC(C)C)OC(C)C)OC(C)C	11	5%	18%	27	3%	2%
CCOc1ccc2c(c1)c(=O)c(C(=O)c1ccc(CC)cc1)cn2CC(=O)Nc1ccccc1C	·	1%	?	·	·	?
CCN(CC)c1ccc(NC(=O)c2[nH]c(C)c(C(C)=O)c2C)c(C)c1	-10	-4%	23µM*	-11	14%	18µM*
CCN(CC)S(=O)(=O)c1ccc(O)c(NS(=O)(=O)c2ccccc2F)c1	10	3%	?	-9	8%	-27%
CCCCSCCCNC(=O)C1CCC(CNS(=O)(=O)c2c(C)cc(C)cc2C)CC1 (stereo unspecified)	·	3%	15µM*	·	·	18µM*
O=C(Cc1c(F)cccc1Cl)Nc1nc2ccccc2s1	20	0%	?	-57*	?	?
FC(F)(F)c1ccccc1-n1ccnc1	33	9%	?	16	19%	16µM*!
CS(=O)(=O)Nc1ccc(C2=NN(C(=O)c3ccccc3)C(c3cccs3)C2)cc1 (stereo unspecified)	25	·	?	?	?	?
Cc1ccc(NC(=O)Cn2cc3c(n2)CCCCC3)cc1	·	0%	-10%	·	·	-23%
COc1ccc(N(CC(=O)N2CCC(Cc3ccccc3)CC2)S(C)(=O)=O)cc1	?	3%	-21%	7	?	?
CC(=O)c1ccc(OCC(=O)c2cc(C)n(-c3ccc4c(c3)OCO4)c2C)cc1	-15	-3%	23µM*	-3	?	10µM*
O=C(Cn1c(SCC(=O)Nc2ccc(F)cc2)nc2ccccc21)NCc1ccc(F)cc1	·	-4%	?	·	·	?
O=C(CCNc1ccc(Cl)cc1)c1cccs1	-7	1%	26µM*	?	?	15µM*
CC(C)C1C(=O)N(Cc2cn(CCC3OCCCO3)nn2)CCS(=O)(=O)N1Cc1ccc(-c2ccc(F)nc2)cc1 (stereo unspecified)	·	·	?	2	·	16µM*
COc1ccc(C2C(=O)N(C3CCCCCC3)CC(=O)N2Cc2ccccc2)cc1 (stereo unspecified)	·	3%	23µM*	·	·	26µM*
O=C(Cc1ccc([N+](=O)[O-])cc1)N1CCN=C1SCc1ccccc1	-9	6%	-6%	8	12%	-29%
Cc1ccc2[nH]c3c(NCc4ccccc4)ncnc3c2c1	38	·	21µM*	-2	?	16µM*
COc1ccc(OC(=O)COc2ccc(C)cc2)cc1	4	-6%	1%	10	-7%	3%
CSc1cccc(NS(=O)(=O)c2ccc(C(C)=O)cc2)c1	16	7%	?	22	7.3µM*	?
NS(=O)(=O)c1cccc(NC(=O)COC(=O)Cc2ccc(S(=O)(=O)N3CCOCC3)s2)c1	-7	·	3%	43	·	-1%
O=c1c(-c2ccccc2)nc2cnc(N3CCOCC3)nc2n1CCc1ccccc1	·	·	13%	·	·	16%
SMILES	Giardia killer	TDP1 inh	TDP1 cell CPT	IL1B secr inh	ELG1 DNA repair	DT40 TDP1 no CPT
C=CCOC(=O)C(C(C)=O)C(NC(=O)OC)c1cccc(F)c1 (stereo unspecified)	·	-1%[21 µM]	·	·	·	·
CC12C=C(/C=C/c3ccc(F)cc3)C(C)(C1)C(c1ccc(F)cc1)CC2=O (stereo unspecified)	·	8%[21 µM]	·	·	·	·
Cc1[nH]c2ccccc2c1C(=O)COC(=O)C1CC(O)CN1S(=O)(=O)c1ccc(Cl)cc1 (stereo unspecified)	-27	2%	?	-76*	-20%	?
COc1ccc(C(=O)NCCc2csc(-c3ccc(Cl)cc3)n2)c(OC)c1	·	1%	?	·	·	23µM*
Cc1cc(C)cc(NC(=O)Nc2ccc(N3CCCCC3)cc2)c1	-6	8%	?	-7	?	?
COc1ccc2c([N+](=O)[O-])c(Cl)[nH]c2c1	12	-2%	-18%	2	0%	-8%
O=C1c2ccccc2NC2CCCCCN12 (stereo unspecified)	17	-5%	-3%	0	4%	-3%
CC1CCN(S(=O)(=O)c2ccc3ncn(CC(=O)Nc4ccccc4C(F)(F)F)c(=O)c3c2)CC1	·	6%	21µM*	·	·	?
C=CC[C@H](CC(=O)N[C@H](CO)Cc1ccccc1)C(=O)N[C@H](COC(=O)[C@H](CC=C)CC(=O)OC(C)(C)C)Cc1c[nH]c2ccccc12	-13	1%	?	-16	-16%	?
COC(=O)c1cc(OC)c(=O)c2c(OC)c(OC)ccc2c1	·	-8%[56.1 µM]	-2%	·	·	-3%
CNC(=O)C[C@H]1C(=O)N(c2ccccc2)C[C@@H]1CSC	·	·	27%	-14	·	-10%
Cc1cccc(-n2cnc3cc(C(=O)NC4CCCCCC4)ccc32)c1	·	10%	3.3µM*	·	·	4.6µM*
CCN1C(=O)[C@H]2[C@@H](c3ccc(Cl)cc3)N3C(=O)CN(CCOC)C(=O)[C@@]3(C)[C@H]2C1=O	-1	·	7%	12	6%	5%
CC(=O)N1CCN(c2ccc(NC(=O)C(C)Oc3ccc(Cl)cc3Cl)cc2)CC1 (stereo unspecified)	-23	-5%	?	-16	?	21µM*
CCOC(=O)c1[nH]c(C)c(C(=O)OCC)c1C	-23	-3%	1%	-24	?	0%
COc1cccc(OC)c1C(=O)Oc1ccc2c(c1)O/C(=C\c1ccncc1)C2=O	-7	8%	18µM*	-101*	23µM*	12µM*
O=C1c2ccccc2C(=O)N1OS(=O)(=O)c1ccc(F)cc1	-28	-14%	2.6µM*	-5	-1%	2.1µM*
O=C(NN1C(=O)NC2(CCCCC2)C1=O)c1ccc(-c2ccc([N+](=O)[O-])cc2)o1	27	6%	21µM*	-7	-4%	21µM*
CCOc1ccc(C(=O)Nc2c(C(=O)N3CCN(c4ccccc4F)CC3)oc3ccccc23)cc1	·	3%	?	·	·	-18%
